Consider 25 molecules from PubChem BioAssay (Tox21).

Experiment [1] can be described thus: qHTS RealTime-Glo MT Cell Viability Assay in HepG2 cells - 40 hour (AID 1224870). Also: nearly all actives have a fitted effect of over 50% in size. In a few lines:
(§1)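 HepG2 cells (600/well) mixed with RealTime-Glo MT reagent, settled 5 h at 37 C/5% CO2 before compound addition. Nonlytic NanoLuc luminescence from viable-cell prosubstrate reduction read repeatedly during 40 h treatment at 37 C.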

Experiment [2] is described as follows: A CellTox Green Cytotoxicity Assay to monitor cytotoxicity in HEK293 cells - 40 hour (AID 1224871). Also: nearly all actives have a fitted effect of over 45% in size. In short, it runs like this: (§2)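 Cytotoxicity was tracked continuously in HEK293 cells by a DNA-binding dye excluded from viable cells. Compounds were transferred in DMSO 5 h after seeding; fluorescence was recorded at intervals up to 40 h.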
The nature of experiment [3]: qHTS RealTime-Glo MT Cell Viability Assay in HepG2 cells - 8 hour (AID 1224873). Also: nearly all actives have a fitted effect of over 55% in size. In a few lines:
as §1
In general terms: In qHTS, concentration-response curves come from the screen itself.

The nature of experiment [4]: qHTS RealTime-Glo MT Cell Viability Assay in HEK293 cells - 40 hour (AID 1224874). Also: nearly all actives have a fitted effect of over 50% in size. Also: potency is read from the fitted curve at half-maximal effect. As to conditions: RealTime-Glo luminescence; max response: active compounds read low. In short, it runs like this: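 Nonlytic bioluminescent viability monitoring. HEK293 at 600 cells/well with reagent; 5 h settle; compound transfer by pintool; plates held at 37 C and read at set time points.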

Experiment [5] is described as follows: A CellTox Green Cytotoxicity Assay to monitor cytotoxicity in HEK293 cells - 24 hour (AID 1224875). Also: series mostly up to about 77 µM; nearly all actives have a fitted effect of over 45% in size. In a few lines:
as §2

Experiment [6] in a line: qHTS RealTime-Glo MT Cell Viability Assay in HepG2 cells - 32 hour (AID 1224877). Also: nearly all actives have a fitted effect of over 55% in size. In short, it runs like this:
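HepG2 cells (600/well) were dispensed with RealTime-Glo reagents, incubated 5 h at 37 °C, then treated with compounds in DMSO for up to 40 h. Nonlytic NanoLuc luminescence reflecting viable cells was read at each stated time point.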

A short description of experiment [7]: A CellTox Green Cytotoxicity Assay to monitor cytotoxicity in HepG2 cells - 40 hour (AID 1224879). Also: nearly all actives have a fitted effect of over 40% in size. Also: potency is read from the fitted curve at half-maximal effect. In a few lines: (§3)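 Real-time, homogeneous cytotoxicity readout: dead-cell DNA staining by CellTox Green in HepG2 monolayers, fluorescence measured at timed intervals up to 40 h of continuous compound exposure.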
Experiment [8] in a line: qHTS RealTime-Glo MT Cell Viability Assay in HEK293 cells - 16 hour (AID 1224872). Also: top concentration of the series differs between compounds; nearly all actives have a fitted effect of over 50% in size. In a few lines:
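HEK293 cells seeded with NanoLuc/prosubstrate reagent, rested 5 h at 37 C, then dosed and kept at 37 C up to 40 h. Nonlytic real-time luminescence from viable cells read at 0, 8, 16, 24, 32 and 40 h.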

The nature of experiment [9]: A CellTox Green Cytotoxicity Assay to monitor cytotoxicity in HepG2 cells - 16 hour (AID 1224876). Also: nearly all actives have a fitted effect of over 45% in size. In a few lines: as §3
Experiment [10] can be described thus: A CellTox Green Cytotoxicity Assay to monitor cytotoxicity in HepG2 cells - 24 hour (AID 1224878). Also: nearly all actives have a fitted effect of over 45% in size. In short, it runs like this:
as §3

Structures are written as SMILES. Records with an inconclusive call do not appear. A number with no mark means an inactive call. Calls of active or inactive are those of the source. Calls follow the shape of the dose curve; as a rule, active = well fitted curve in the direction sought with a large enough effect in the repeat runs; inconclusive = weak or mixed curves; inactive = no such curve, though single readings can be large; an effect the other way counts as inactive or inconclusive.
% is scaled to controls: 0 for no effect and ±100 for the full control effect.

Turning to `CSc1nc(NC2CC2)nc(NC(C)(C)C)n1`, the Potency entry in experiment [1], in [2], in experiment [5], in experiment [6] and in [7] was “inactive” each time. Further, the molecule was called inactive in experiment [3]. Moreover, the Potency in [4] was 24.5 µM (active).

Regarding `CNC(=O)c1c(I)c(NC(=O)CCCCC(=O)Nc2c(I)c(C(=O)O)c(I)c(C(=O)NC)c2I)c(I)c(C(=O)O)c1I`, the Potency result in experiment [1], in experiment [8], in experiment [5], in experiment [9], in experiment [6] and in experiment [10] was “inactive” throughout. For the same molecule, the Potency entry in experiment [7] is “inactive”. For the same molecule, the call in experiment [3] was inactive. Moreover, the max response in experiment [4] was -0.381%.

As to `OC[C@H]1O[C@@H]2O[C@H]3[C@H](O)[C@@H](O)[C@@H](O[C@H]4[C@H](O)[C@@H](O)[C@@H](O[C@H]5[C@H](O)[C@@H](O)[C@@H](O[C@H]6[C@H](O)[C@@H](O)[C@@H](O[C@H]7[C@H](O)[C@@H](O)[C@@H](O[C@H]8[C@H](O)[C@@H](O)[C@@H](O[C@H]9[C@H](O)[C@@H](O)[C@@H](O[C@H]1[C@H](O)[C@H]2O)O[C@@H]9CO)O[C@@H]8CO)O[C@@H]7CO)O[C@@H]6CO)O[C@@H]5CO)O[C@@H]4CO)O[C@@H]3CO`, the Potency entry in experiment [1], in experiment [8], in experiment [5], in [9], in [6] and in experiment [10] was “inactive” in each case. The Potency entry in [7] was “inactive”. In addition, the result in [3] was inactive. Also, in [4], the max response was 1.22%.

With `CO[Si](OC)(OC)OC`, the Potency entry in experiment [1], in experiment [8], in [5], in experiment [9], in experiment [6] and in experiment [10] was “inactive” each time. Besides, the Potency entry in [7] is “inactive”. Besides, the result in [3] was inactive. In addition, the max response in experiment [4] was 16.8%.

As for `Oc1cc(O)c2c(c1)O[C@H](c1ccc(O)c(O)c1)[C@H](O)C2`, the Potency entry in experiment [1], in experiment [2], in experiment [5], in [9], in experiment [6] and in experiment [10] was “inactive” in each case. Moreover, the Potency entry in experiment [7] was “inactive”. Moreover, the max response in [4] was 0.448%.

As to `COCCOC(=O)CC#N`, the Potency entry in experiment [1], in [2], in experiment [9], in [6], in [10] and in experiment [7] was “inactive” in each case. For the same molecule, the max response in experiment [4] was 1.9%.

In the case of `FC(F)(F)C(F)(F)C(F)(F)C(F)(F)C(F)(F)C(F)(F)C(F)(F)C(F)(F)C(F)(F)C(F)(F)F`, the activity change, negative = cytotoxic in experiment [1] is -1.18% [at 6.97 µM]; in [6] it was -2.37% [at 6.97 µM]. In addition, the activity change, negative = cytotoxicity in experiment [8] is -4.72% [at 6.97 µM]. In addition, the viability change, negative = cytotoxic in experiment [3] is 3.63% [at 6.97 µM]. Moreover, the max response in experiment [4] is -1.44%. Moreover, in experiment [5], the activity change was -7.77% [at 6.97 µM, active compounds read high]. Further, the cytotoxicity increase in [9] was 1.39% [at 6.97 µM]; in experiment [7] it was 1.66% [at 6.97 µM]. The cytotoxicity in [10] is 4.69% [at 6.97 µM].

`CCN1CCCC1CNC(=O)c1cc(S(N)(=O)=O)ccc1OC` (stereo not given): the Potency result in experiment [1], in [2], in experiment [5], in experiment [6] and in experiment [10] was “inactive” throughout. In addition, the call in experiment [3] was inactive. Also, in [7], the Potency was 43.6 µM (active).

On to `CCCC(C)CO` (stereo not given), for which the Potency result in experiment [1], in [2], in experiment [9], in experiment [6], in experiment [10] and in experiment [7] was “inactive” each time. Further, the molecule was called inactive in experiment [3]. For the same molecule, the max response in experiment [4] is 8.5%.

Consider `CCCCCN(CCCCC)C(=O)C(CCC(=O)O)NC(=O)c1ccc(Cl)c(Cl)c1` (stereo not given), for which the Potency entry in [1], in experiment [2], in experiment [5], in [9], in [6] and in [10] was “inactive” throughout. Further, in experiment [7], the Potency result is “inactive”. Moreover, in experiment [4], the max response is -6.43%.

On to `O=C(O)C(O)[C@H](O)[C@@H](O)[C@H](O)[C@H](O)CO` (stereo not given in full), for which the Potency entry in experiment [1], in experiment [2], in experiment [5], in [9], in experiment [6] and in experiment [10] was “inactive” each time. The Potency entry in experiment [7] is “inactive”. Moreover, the molecule was called inactive in [3].

As to `C=C[Si](OC)(OC)OC`, the Potency entry in experiment [1], in experiment [8], in [5], in [9], in experiment [6] and in experiment [10] was “inactive” throughout. For the same molecule, the Potency result in experiment [7] is “inactive”. The result in experiment [3] was inactive. Also, the max response in experiment [4] was 16.1%.

For `CCC(C)OC(=O)N1CCCCC1CCO` (stereo not given), the Potency result in experiment [1], in [8], in experiment [5], in [9], in experiment [6] and in experiment [10] was “inactive” throughout. For the same molecule, in experiment [7], the Potency entry is “inactive”. Moreover, the molecule was called inactive in experiment [3]. The max response in experiment [4] is -15.9%.

`CC(C)(O)C(=O)c1ccc(OCCO)cc1`: the Potency entry in [1], in [2], in [9], in [6], in [10] and in [7] was “inactive” each time. The molecule was called inactive in [3]. Further, the max response in experiment [4] was 6.03%.

In the case of `Cc1onc(-c2ccccc2)c1-c1ccc(S(N)(=O)=O)cc1`, the Potency entry in experiment [1], in experiment [2], in experiment [5], in experiment [9], in experiment [6] and in experiment [10] was “inactive” each time. Moreover, the Potency entry in experiment [7] is “inactive”. Moreover, in experiment [3], the call was inactive.

As to `C=C(C)C(=O)OCCC(C)OC(=O)C(=C)C` (stereo not given), the Potency entry in experiment [1], in [8], in experiment [5], in [9], in [6] and in experiment [7] was “inactive” in each case. The outcome in experiment [3] was inactive. Besides, in experiment [4], the max response was 8.52%.

With `CC(C)[C@H](N)C(=O)OCCOCn1cnc2c(=O)[nH]c(N)nc21`, the Potency result in experiment [1], in [2], in [5], in experiment [9], in experiment [6] and in experiment [10] was “inactive” each time. In addition, in experiment [7], the Potency result was “inactive”. Besides, the max response in [4] is 9.28%.

In the case of `COc1ccc(NC(C)=O)cc1`, the Potency result in experiment [1], in [2], in experiment [9], in experiment [6] and in experiment [7] was “inactive” each time. Moreover, the outcome in [3] was inactive. Also, the max response in experiment [4] is -7.34%.

`NC1CCN(c2cccc(Cl)n2)CC1`: the Potency entry in experiment [1], in [8], in experiment [5], in experiment [9], in [6] and in [10] was “inactive” in each case. For the same molecule, the Potency result in experiment [7] is “inactive”. Further, in experiment [3], the molecule was classed as inactive. Moreover, in [4], the max response was -1.03%.

`COCc1ccc(COC)cc1`: the Potency result in experiment [1], in experiment [8], in [5], in experiment [9], in [6] and in [10] was “inactive” each time. Moreover, the Potency entry in experiment [7] was “inactive”. Also, in [3], the outcome was inactive. For the same molecule, the max response in [4] was 4.98%.

In the case of `C1CCCCCCCCCCC1`, the cytotoxicity increase in experiment [2] is -40.6% [at 15.8 µM]; in [9], -3.96% [at 15.8 µM]; in experiment [7], -12.7% [at 15.8 µM]. Also, the activity change in [5] was -35.9% [at 15.8 µM, active compounds read high]. In addition, the activity change, negative = cytotoxic in [6] was 12% [at 15.8 µM]. Besides, the cytotoxicity in [10] is -7.04% [at 15.8 µM].

Consider `Nc1cc(C(Cl)=C(Cl)Cl)c(S(N)(=O)=O)cc1S(N)(=O)=O`, for which the Potency result in [1], in experiment [9], in [6], in experiment [10] and in experiment [7] was “inactive” in each case. The molecule was classed as inactive in experiment [3]. Further, in [4], the max response is -0.745%.

With `NC(=O)Nc1nc2ccccc2[nH]1`, the Potency result in experiment [1], in [8], in [9], in [6], in experiment [10] and in experiment [7] was “inactive” each time. The molecule was called inactive in experiment [3]. Besides, the max response in experiment [4] is -25.5%.

As for `CN(C)C(=O)Nc1ccccc1`, the Potency result in experiment [1], in [8], in [5], in experiment [9], in experiment [6] and in experiment [7] was “inactive” each time. Besides, the molecule was classed as inactive in experiment [3]. For the same molecule, the max response in experiment [4] is 1.06%.

On to `O=C(O)c1ccc[n+]([O-])c1`, for which the Potency result in [1], in [8], in [5], in experiment [6], in experiment [10] and in [7] was “inactive” throughout. The max response in experiment [4] was 8.34%.
